Data: PubChem BioAssay (NCATS)
Records with an inconclusive call do not appear. Active and inactive are the calls of the source. The call rests on the fitted dose curve; in most records, active means well fitted curve in the direction sought with a large enough effect; inconclusive means small, poorly fitted or top-dose-only effect, or another doubt; inactive means no such curve, though single readings can be large; an effect the other way counts as inactive or inconclusive.

What was measured:
HaCat = test: Cytotoxic Profiling of Annotated Libraries Using Quantitative High-Throughput Screening (AID 1296008); conditions: Five cell lines viability, CellTiter-Glo ATP luminescence, 48-72 h; max response: active compounds read low; further: nearly all actives have a fitted effect of over 60% in size
Outline: (§1)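 Cytotoxicity was measured as CellTiter-Glo ATP luminescence, read after 10 min at room temperature. Compound treatment of the cells lasted 48 or 72 hr at 37 degrees Celsius in a qHTS format.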

KB-3-1 = test: as above; conditions: Five cell lines viability, CellTiter-Glo ATP luminescence, 48-72 h; max response: active compounds read low
Outline: as §1

NIH3T3 = test: as above; conditions: Five cell lines viability, CellTiter-Glo ATP luminescence, 48-72 h; max response: active compounds read low
Outline: as §1

C33A = test: Primary qHTS to identify gynecologic anti-cancer compounds using libraries of approved drugs and bioactive compounds (AID 1345084); conditions: Gynecologic cancer cell panel viability, ATPlite luminescence, 48 h; series mostly up to 57.5 µM; further: nearly all actives have a fitted effect of over 55% in size
Outline: (§2)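 48 h compound exposure at 37 C, 5% CO2; five-point qHTS. ATPlite luminescence readout of cell ATP.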

CAOV3 = test: as above; conditions: Gynecologic cancer cell panel viability, ATPlite luminescence, 48 h; series mostly up to 57.5 µM
Outline: as §2

CASKI = test: as above; conditions: Gynecologic cancer cell panel viability, ATPlite luminescence, 48 h; series mostly up to 57.5 µM
Outline: as §2

Es-2 = test: as above; conditions: Gynecologic cancer cell panel viability, ATPlite luminescence, 48 h; series mostly up to 57.5 µM
Outline: as §2

HeLa = test: as above; conditions: Gynecologic cancer cell panel viability, ATPlite luminescence, 48 h; series mostly up to 57.5 µM
Outline: as §2

Hek293T = test: as above; conditions: Gynecologic cancer cell panel viability, ATPlite luminescence, 48 h, control line for the selectivity index; series mostly up to 57.5 µM
Outline: as §2

JEG-3 = test: as above; conditions: Gynecologic cancer cell panel viability, ATPlite luminescence, 48 h; series mostly up to 57.5 µM
Outline: as §2

OV90 = test: as above; conditions: Gynecologic cancer cell panel viability, ATPlite luminescence, 48 h; series mostly up to 57.5 µM
Outline: as §2
On the % scale 0 is the no-effect control and ±100 the full control effect.

NC1CCCCN(c2c(F)cc3c(=O)c(C(=O)O)cn(C4CC4)c3c2Cl)C1 (centres undefined)
inactive: max response (HaCat) 0.186% | max response (KB-3-1) -4.74% | max response (NIH3T3) 1.34% | Potency (C33A) | Potency (CAOV3) | Potency (CASKI) | Potency (Es-2) | Potency (HeLa) | Potency (Hek293T) | Potency (JEG-3) | Potency (OV90)

CC(=O)OC1C(c2ccccc2)CCC(c2ccccc2)C1OC(C)=O (centres undefined)
inactive: max response (HaCat) 3.27% | max response (KB-3-1) 7.87% | max response (NIH3T3) 0.126% | Potency (C33A) | Potency (CAOV3) | Potency (CASKI) | Potency (Es-2) | Potency (HeLa) | Potency (Hek293T) | Potency (JEG-3) | Potency (OV90)

OC[C@H]1O[C@@H](Oc2ccccc2)[C@H](O)[C@@H](O)[C@@H]1O
inactive: max response (HaCat) 3.54% | outcome (KB-3-1) | max response (NIH3T3) -2.04% | Potency (C33A) | Potency (CAOV3) | Potency (CASKI) | Potency (Es-2) | Potency (HeLa) | Potency (Hek293T) | Potency (JEG-3) | Potency (OV90)

C[C@H](N)C(=O)N[C@@H](Cc1ccc(O)cc1)C(=O)N1CCC[C@H]1C(=O)NCC(=O)N[C@@H](CCCCN)C(=O)N[C@@H](Cc1ccccc1)C(N)=O
inactive: max response (HaCat) -13.5% | outcome (KB-3-1) | max response (NIH3T3) 3.32% | activity change, negative = cytotoxicity (C33A) 10.6% [at 11.6 µM] | activity change, negative = cytotoxicity (CAOV3) 7.8% [at 11.6 µM] | activity change, negative = cytotoxicity (CASKI) 6.63% [at 11.6 µM] | activity change, negative = cytotoxicity (Es-2) 2.05% [at 11.6 µM] | activity change, negative = cytotoxicity (HeLa) 3.06% [at 11.6 µM] | activity change, negative = cytotoxicity (Hek293T) 13% [at 11.6 µM] | activity change, negative = cytotoxicity (JEG-3) 1.3% [at 11.6 µM] | activity change, negative = cytotoxicity (OV90) 1.27% [at 11.6 µM]

CC1CCC2(C=O)C(CO)=CCCC2C1(C)CC(=O)O (centres undefined)
inactive: max response (HaCat) -1.16% | max response (KB-3-1) 2.85% | max response (NIH3T3) -21.3% | Potency (C33A) | Potency (CAOV3) | Potency (CASKI) | Potency (Es-2) | Potency (HeLa) | Potency (Hek293T) | Potency (JEG-3) | Potency (OV90)

CC1CCC2(C(=O)O)CCC3(C)C(=CCC4C5(C)CCC(O)C(C)(CO)C5CCC43C)C2C1(C)O (centres undefined)
inactive: max response (HaCat) 1.16% | max response (KB-3-1) -0.678% | max response (NIH3T3) 1.81% | Potency (C33A) | Potency (CAOV3) | Potency (CASKI) | Potency (Es-2) | Potency (HeLa) | Potency (Hek293T) | Potency (JEG-3) | Potency (OV90)

C[C@@H]1C[C@@H]([C@@H](O)C(C)(C)O)O[C@H]2C[C@@]3(C)C(=C12)C[C@H](O)[C@H]1[C@@]2(C)CCC(=O)C(C)(C)C2CC[C@@]13C (some centres undefined)
inactive: max response (HaCat) -11.9% | max response (KB-3-1) 5.24% | max response (NIH3T3) -0.489% | Potency (C33A) | Potency (CAOV3) | Potency (CASKI) | Potency (Es-2) | Potency (HeLa) | Potency (Hek293T) | Potency (JEG-3) | Potency (OV90)

O=C(CN1C(=O)C2(CCCC2)NCC1c1cc(F)cc(F)c1)Nc1ccc2c(c1)CC1(C2)C(=O)Nc2ncccc21 (centres undefined)
inactive: max response (HaCat) 1.71% | outcome (KB-3-1) | max response (NIH3T3) -0.622% | Potency (C33A) | Potency (CAOV3) | Potency (CASKI) | Potency (Es-2) | Potency (HeLa) | Potency (Hek293T) | Potency (JEG-3) | Potency (OV90)

CC(NC(=O)CCc1nc2ccccc2c(=O)[nH]1)c1ccccc1 (centres undefined)
inactive: max response (HaCat) -2.07% | max response (KB-3-1) -4.27% | max response (NIH3T3) 2.87% | Potency (C33A) | Potency (CAOV3) | Potency (CASKI) | Potency (Es-2) | Potency (HeLa) | Potency (Hek293T) | Potency (JEG-3) | Potency (OV90)

COC1C(CO)OC(n2cnc3c(=O)[nH]cnc32)C1O (centres undefined)
inactive: max response (HaCat) -1.42% | max response (KB-3-1) 2.15% | max response (NIH3T3) -5.01% | Potency (C33A) | Potency (CAOV3) | Potency (CASKI) | Potency (Es-2) | Potency (HeLa) | Potency (Hek293T) | Potency (JEG-3) | Potency (OV90)

COc1cc(/C=C/CO)cc(OC)c1O[C@@H]1O[C@H](CO[C@@H]2O[C@H](CO)[C@@H](O)[C@H](O)[C@H]2O)[C@@H](O)[C@H](O)[C@H]1O
inactive: max response (HaCat) 4.69% | max response (KB-3-1) 9.56% | max response (NIH3T3) -3.2% | Potency (C33A) | Potency (CAOV3) | Potency (CASKI) | Potency (Es-2) | Potency (HeLa) | Potency (Hek293T) | Potency (JEG-3) | Potency (OV90)

OC[C@H]1O[C@@H](OCCc2ccccc2)[C@H](O[C@@H]2OC[C@](O)(CO)[C@H]2O)[C@@H](O)[C@@H]1O
inactive: max response (HaCat) 0.135% | outcome (KB-3-1) | max response (NIH3T3) 1.81% | Potency (C33A) | Potency (CAOV3) | Potency (CASKI) | Potency (Es-2) | Potency (HeLa) | Potency (Hek293T) | Potency (JEG-3) | Potency (OV90)

C=CC1(C)CC(OC(=O)/C(C)=C\COC(C)=O)C(C(=C)C(=O)O)C(O)C1C(=C)CO (centres undefined)
inactive: max response (HaCat) 3.73% | max response (KB-3-1) 8.05% | max response (NIH3T3) -3.05% | Potency (C33A) | Potency (CAOV3) | Potency (CASKI) | Potency (Es-2) | Potency (HeLa) | Potency (Hek293T) | Potency (JEG-3) | Potency (OV90)

Cc1nc(C)c(-c2ccc(C3CCC(CC(=O)O)CC3)cc2)nc1C(N)=O (centres undefined)
inactive: max response (HaCat) -2.77% | max response (KB-3-1) -11.8% | max response (NIH3T3) 2.81% | Potency (C33A) | Potency (CAOV3) | Potency (CASKI) | Potency (Es-2) | Potency (HeLa) | Potency (Hek293T) | Potency (JEG-3) | Potency (OV90)
